# Screens: PubChem, The Scripps Research Institute Molecular Screening Center
# Shown are actives, neighbours in structure and some others; about 3.5% of the full set was active somewhere.
# FBW7 act = human FBW7 E3 ligase activation, primary screen. AID 1259310. AlphaScreen FBW7–phospho-cyclin E peptide binding, activator screen. Q969H0. normalized activity (activation), % at 26.1 µM. actives 0.13% (n = 650,000); in the data active = normalized activity above about 1.9%;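 note: purified mutant Fbw7 with reduced substrate affinity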
# TEAD-YAP inh = TEAD-YAP interaction inhibition; HEK-TIYL cells, TEAD-Gal4/YAP UAS-luciferase luminescence; inhibition, % at 9.12 µM; actives 1.4% (n = 640,000); in the data active = inhibition above about 32%;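 note: 0% = median of test compound wells and 100% = reference inhibitor wells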
# MITF primary = inhibitors of human MITF. actives 0.91% (n = 650,000). O75030. AlphaScreen MITF homodimerization, bead proximity signal. inhibition, % at 2.6 µM; in the data active = inhibition above about 50%;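 note: 0% = vehicle wells with protein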
# GPR151 activ = activators of human GPR151; Q8TDV0; PathHunter beta-arrestin GPR151 cells, luminescence; activation, % at 11.2 µM; actives 1% (n = 650,000); in the data active = activation above about 4.9%;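 note: 0% = median of compound wells and 100% = cells with positive control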
# Target sequence (Q8TDV0 whole entry, looked up): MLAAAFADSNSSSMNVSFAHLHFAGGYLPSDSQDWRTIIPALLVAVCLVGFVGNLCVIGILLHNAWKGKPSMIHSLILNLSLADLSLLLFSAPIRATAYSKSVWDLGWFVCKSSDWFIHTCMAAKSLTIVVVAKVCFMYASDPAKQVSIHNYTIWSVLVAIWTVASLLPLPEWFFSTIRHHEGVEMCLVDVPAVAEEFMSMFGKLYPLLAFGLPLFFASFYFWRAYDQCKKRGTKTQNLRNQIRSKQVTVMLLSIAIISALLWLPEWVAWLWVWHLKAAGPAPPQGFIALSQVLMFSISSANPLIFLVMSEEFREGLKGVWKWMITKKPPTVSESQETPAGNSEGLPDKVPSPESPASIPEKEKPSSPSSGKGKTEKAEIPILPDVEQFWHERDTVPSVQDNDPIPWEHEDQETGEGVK
# MITF confirm = confirmation of human MITF inhibitors. AlphaScreen MITF homodimerization, biotin/His-MITF beads. shares compounds with MITF primary. AID 1259372. inhibition, % at 2.6 µM. actives 16% (n = 4,700);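 active = inhibition above a cutoff derived from the DMSO control wells, cut at about 28% in these data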;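 note: 0% = MITF dimer wells with DMSO only; inhibitors lower the bead chemiluminescence by keeping MITF from dimerizing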
# AS interf DR = optically interferes with AlphaScreen signal in dose response; AlphaScreen optical interference counterscreen, cell-free; shares compounds with MITF primary; actives 6% (n = 480); IC50, µM; call rule not given here
# AS interf ctr = counter-screen: compounds optically interfering with AlphaScreen. actives 7.6% (n = 4,700). shares compounds with MITF primary. inhibition, % at 2.6 µM. LysRS AlphaScreen counterscreen, signal interference, triplicate;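 active = inhibition above a cutoff derived from the DMSO control wells, cut at about 30% in these data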
# The depositor's hits bear a star; . = no result given.
SMILES,FBW7 act,TEAD-YAP inh,MITF primary,GPR151 activ,MITF confirm,AS interf ctr,others
Clc1ccc(OCCOCCn2ccnc2)cc1Cl,0,-8,43,0,.,.,
c1ccc(COc2ccc(OCCCN3CCNCC3)cc2)cc1,0,58*,62*,1,1,5,
CCc1ccc(N2C(=O)NC(=O)/C(=C/c3cc(OC)c(O)c(OC)c3)C2=O)cc1,0,-1,-12,1,.,.,
Cc1ccc(CN2CCN(C(=O)c3ccncc3)CC2)cc1,0,1,65*,3,-1,-4,
CN(C)CCN(C)Cc1ccccc1[N+](=O)[O-],0,-2,76*,-1,10,17,
CCC(=O)c1ccccc1OCCN1CCN(CC)CC1,0,-2,68*,3,15,18,
COC(=O)c1cc2c(cc1NC(=O)Cc1noc3ccc(C)cc13)OCO2,0,-4,-15,-1,.,.,
CCOc1cc(/C=C2/SC(=S)N(NC(=O)c3ccccc3OC)C2=O)ccc1O,0,-3,6,-2,.,.,
O=C(NC1CC1)c1cncc(-c2ccccc2)c1,0,4,-1,1,.,.,
Cc1ccc(C)c(C(=O)Nc2ccccc2F)c1,0,-4,84*,-1,14,7,
CC(=O)c1ccc(-c2ccc(C=C3C(=O)N(C)C(=S)N(C)C3=O)o2)cc1,0,-14,-5,-1,.,.,
Cc1nc(NCCCN(C)C)c2c3c(sc2n1)CCCC3,0,-8,51*,-1,14,13,
COc1cc(/C=C2\C(=O)NC(=O)N(c3ccc(C)c(C)c3)C2=O)cc([N+](=O)[O-])c1O,0,-6,15,0,.,.,
CS(=O)(=O)N1CCN(Cc2cccc([N+](=O)[O-])c2)CC1,0,4,72*,-1,7,17,
COc1cc(NC(=O)c2ccc(-c3ccc(C(N)=O)cc3)s2)cc(OC)c1OC,0,10,2,0,.,.,
O=C1c2c(O)cc(O)cc2OC(c2ccc(O)c(O)c2)C1O (centres undefined),0,-1,14,2,.,.,
Cc1ccc(C2NS(=O)(=O)N=C2N)cc1 (centres undefined),0,5,52*,1,10,15,
CCC(C)NC(=O)c1ccccc1NC(=O)CN(c1cccc([N+](=O)[O-])c1)S(C)(=O)=O (centres undefined),0,11,-2,3,.,.,
CCc1ccc(CN2CCN(Cc3cccc(OC)c3OC)CC2)cc1,0,-5,64*,-1,8,15,
CCN(CC)Cc1cc(CN[C@H]2C[C@H]3C(=O)N4CCC[C@@H]4C(=O)N3C2)ccc1OC,1,-6,-8,-1,.,.,
COc1ccc(-c2[nH]nc3c2C(c2cccc(Cl)c2Cl)C(C#N)=C(N)O3)cc1OC (centres undefined),0,5,2,0,.,.,
OCCn1c(CSc2nnnn2-c2ccc(O)cc2)nc2ccc(Cl)cc21,0,1,0,3,.,.,
Cc1ccn2cc(-c3cc4ccccc4oc3=O)nc2c1,1,-23,4,-7,.,.,
Fc1ccc(-c2cnc3ccc4ccncc4c3c2)cc1,0,-8,16,0,.,.,
CC1CCN(C2CCN(Cc3ccc4c(c3)OCO4)CC2)CC1,0,1,54*,0,-9,-2,
SMILES,FBW7 act,TEAD-YAP inh,MITF primary,GPR151 activ,MITF confirm,AS interf ctr,others
COc1ccc(NC(=O)CN2C(=O)NC(CC(C)C)C2=O)c(OC)c1 (centres undefined),0,5,-7,0,.,.,
O=C(CNC1CCCCC1)Nc1ccc(C(=O)N2CCCCC2)cc1,0,0,53*,0,7,14,
Cc1ccc(NC(=O)CN(c2ccc(Br)c(C)c2)S(C)(=O)=O)cc1,0,-3,9,2,.,.,
O=C(Cn1c(=S)[nH]c2ccccc2c1=O)NCc1ccco1,0,0,1,1,.,.,
CC1CN(Cc2cccc(Cl)c2)CC(C)O1 (centres undefined),0,1,64*,-1,0,4,
Brc1ccc(-c2c[n+]3c(n2Cc2ccccc2)SCCC3)cc1,0,-27,9,0,.,.,
CN=c1scc(C)n1/N=C/C1CCCCC1,0,-59,97*,1,11,15,
COc1ccc(C)cc1NC(=O)NCc1ccco1,0,-13,5,-1,.,.,
COCCNCCOc1ccccc1C(C)C,0,4,58*,1,17,42*,
CCC1(C)Cc2ccccc2-c2nc3n(c(=O)c21)CCCS3 (centres undefined),0,0,5,-1,.,.,
COc1cc(CN2CCN(Cc3ccc(F)cc3)CC2)cc2c1OCO2,0,6,76*,0,4,12,
O=C(c1ccccc1)N1CCN(C2CS(=O)(=O)CC2O)CC1 (centres undefined),0,5,81*,0,11,16,
Clc1ccccc1CN1CCN(CC2CC=CCC2)CC1 (centres undefined),0,0,60*,-1,6,-5,
O=C(Nc1ccc2c(C(F)(F)F)cc(=O)oc2c1)C1OC2OC3(CCCCC3)OC2C2OC3(CCCCC3)OC12 (centres undefined),0,4,12,0,.,.,
CNC(=O)/C(=C\c1ccc([N+](=O)[O-])cc1)NC(=O)c1ccco1,0,3,9,0,.,.,
OCCN(CCO)c1ncnc2sc3c(c12)CCCC3,0,-1,68*,0,8,15,
CC1=C(C(=O)Nc2ccc(C)cc2C)C(c2cccc(Cl)c2)NC(=S)N1 (centres undefined),0,-2,73*,1,4,21,
Fc1ccc(CN2CCC(N3CCOCC3)CC2)cc1,0,2,61*,-1,-9,1,
CC1=NN(c2ccc(C(=O)O)c(N)c2)C(=O)C1,-1,-9,68*,2,54*,18,AS interf DR=>6.5
Cc1cc(Cl)ccc1OCC(=O)Nc1ccc(S(=O)(=O)N2CCOCC2)cc1,0,4,-6,1,.,.,
Cc1ccccc1CN1CCN(Cc2cccnc2)CC1,0,3,84*,-1,3,24,
COc1cccc(C(=O)COC(=O)CCCC(=O)Nc2ccc([N+](=O)[O-])cc2)c1,0,8,62*,2,11,14,
O=C(/C=C/c1ccc(F)cc1)N1CCN(Cc2ccccc2)CC1,0,-26,-7,0,.,.,
CC(C)NC(=O)C1CCN(Cc2cccc(Cl)c2Cl)CC1,0,7,54*,1,-21,-1,
O=C1/C(=C\c2ccco2)CC2CC1C/C(=C/c1ccco1)C2=O,0,1,52*,-2,17,-12,
SMILES,FBW7 act,TEAD-YAP inh,MITF primary,GPR151 activ,MITF confirm,AS interf ctr,others
Nn1cnn2c(SCC(=O)Nc3ccc(Cl)cc3)nnc12,0,-10,12,1,.,.,
FC(F)(F)c1ccccc1CN1CCN(Cc2cccc(Cl)c2)CC1,0,-6,69*,1,18,22,
O=[N+]([O-])c1ccccc1CN1CCC(N2CCCC2)CC1,0,-10,57*,0,10,2,
Cc1cccc(Nc2c([N+](=O)[O-])ccc3nonc23)c1,0,3,-8,-1,.,.,
FC(F)(F)c1ccccc1CN1CCN(C2CCCCC2)CC1,0,7,69*,-1,16,18,
O=C(Nc1cccc(C(F)(F)F)c1)NC1(C(F)(F)F)Oc2ccc(Cl)cc2O1 (centres undefined),0,-23,9,0,.,.,
